# Assay results from article PMC11006913.
# Experiments:
# Assay in all cases: PBM; 200 nM protein, PBS
# Conditions in all cases: dsDNA, one strand shown
# [1] = target: HOXC9 (Homo sapiens, UniProt P31274 178-260, K195R)
# [2] = target: HOXC9 (Homo sapiens, UniProt P31274 178-260)
# [3] = target: HOXC9 (Homo sapiens, UniProt P31274 178-260, R193K)
# [4] = target: HOXA2 (Homo sapiens, UniProt O43364 129-215, R185T)
# [5] = target: HOXA2 (Homo sapiens, UniProt O43364 129-215, R185K)
# [6] = target: HOXC9 (Homo sapiens, UniProt P31274 178-260, R222W)
# [7] = target: HOXA2 (Homo sapiens, UniProt O43364 129-215, Y150S)
# [8] = target: HOXA2 (Homo sapiens, UniProt O43364 129-215)
# [9] = target: MSX2 (Homo sapiens, UniProt P35548 130-214, R199I)
# [10] = target: MSX2 (Homo sapiens, UniProt P35548 130-214)
# [11] = target: MSX2 (Homo sapiens, UniProt P35548 130-214, F161Y)
# [12] = target: T1, NKX2-6 (Homo sapiens, UniProt A6NCS4 118-204, R150C)
# T1 sequence: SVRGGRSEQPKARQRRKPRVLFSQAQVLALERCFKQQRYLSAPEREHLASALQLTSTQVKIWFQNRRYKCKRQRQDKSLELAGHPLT
# [13] = target: ALX3 (Homo sapiens, UniProt O95076 139-225, N203Q)
# [14] = target: HOXD13 (Homo sapiens, UniProt P35453 263-343, T313R)
# [15] = target: HOXD13 (Homo sapiens, UniProt P35453 263-343)
# [16] = target: ALX3 (Homo sapiens, UniProt O95076 139-225)
# [17] = target: PROP1 (Homo sapiens, UniProt O75360 56-141)
# [18] = target: PROP1 (Homo sapiens, UniProt O75360 56-141, R99H)
# [19] = target: ALX3 (Homo sapiens, UniProt O95076 139-225, L168Q)
# [20] = target: HOXD13 (Homo sapiens, UniProt P35453 263-343, T313A)
# [21] = target: ALX3 (Homo sapiens, UniProt O95076 139-225, L168V)
# [22] = target: PROP1 (Homo sapiens, UniProt O75360 56-141, F88S)
# [23] = target: ALX3 (Homo sapiens, UniProt O95076 139-225, N203S)
# [24] = target: CRX (Homo sapiens, UniProt O43186 26-111, E42D)
# [25] = target: PITX2 (Homo sapiens, UniProt Q99697 72-157)
# [26] = target: CRX (Homo sapiens, UniProt O43186 26-111, R41L)
# Sequence of CRX (Homo sapiens, UniProt O43186 26-111, R41L) (O43186 26-111 R41L): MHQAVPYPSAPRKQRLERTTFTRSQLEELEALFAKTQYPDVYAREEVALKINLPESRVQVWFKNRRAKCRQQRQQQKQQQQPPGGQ
# Sequence of HOXA2 (Homo sapiens, UniProt O43364 129-215, R185T) (O43364 129-215 R185T): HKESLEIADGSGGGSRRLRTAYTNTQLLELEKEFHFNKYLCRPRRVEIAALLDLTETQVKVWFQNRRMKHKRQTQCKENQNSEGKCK
# Sequence of HOXA2 (Homo sapiens, UniProt O43364 129-215, R185K) (O43364 129-215 R185K): as the sequence (O43364 129-215 R185T) above, with T57K counted along it
# Sequence of HOXC9 (Homo sapiens, UniProt P31274 178-260, K195R) (P31274 178-260 K195R): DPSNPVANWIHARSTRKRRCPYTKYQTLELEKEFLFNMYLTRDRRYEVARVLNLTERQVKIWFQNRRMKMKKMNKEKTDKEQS
# Sequence of MSX2 (Homo sapiens, UniProt P35548 130-214, R199I) (P35548 130-214 R199I): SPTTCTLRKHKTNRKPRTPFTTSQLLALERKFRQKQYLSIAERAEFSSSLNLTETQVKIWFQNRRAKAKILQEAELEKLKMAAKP
# Sequence of HOXC9 (Homo sapiens, UniProt P31274 178-260) (P31274 178-260): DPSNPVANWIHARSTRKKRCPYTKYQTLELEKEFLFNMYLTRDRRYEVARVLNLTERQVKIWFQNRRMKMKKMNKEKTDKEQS
# Sequence of HOXC9 (Homo sapiens, UniProt P31274 178-260, R222W) (P31274 178-260 R222W): as the sequence (P31274 178-260) above, with R45W counted along it
# Sequence of HOXC9 (Homo sapiens, UniProt P31274 178-260, R193K) (P31274 178-260 R193K): as the sequence (P31274 178-260) above, with R16K counted along it
# Sequence of MSX2 (Homo sapiens, UniProt P35548 130-214, F161Y) (P35548 130-214 F161Y): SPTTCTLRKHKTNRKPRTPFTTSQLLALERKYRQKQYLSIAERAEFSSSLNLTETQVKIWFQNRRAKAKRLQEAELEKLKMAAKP
# Sequence of HOXD13 (Homo sapiens, UniProt P35453 263-343, T313R) (P35453 263-343 T313R): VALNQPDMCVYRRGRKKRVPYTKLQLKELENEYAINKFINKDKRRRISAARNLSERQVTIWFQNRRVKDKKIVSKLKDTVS
# Sequence of HOXA2 (Homo sapiens, UniProt O43364 129-215, Y150S) (O43364 129-215 Y150S): as the sequence (O43364 129-215 R185T) above, with Y22S, T57R counted along it
# Sequence of HOXD13 (Homo sapiens, UniProt P35453 263-343) (P35453 263-343): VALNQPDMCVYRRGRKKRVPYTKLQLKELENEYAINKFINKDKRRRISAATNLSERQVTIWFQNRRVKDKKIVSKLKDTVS
# Sequence of MSX2 (Homo sapiens, UniProt P35548 130-214) (P35548 130-214): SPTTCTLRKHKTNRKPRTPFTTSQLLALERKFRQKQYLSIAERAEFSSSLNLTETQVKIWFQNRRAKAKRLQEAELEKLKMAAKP
# Sequence of HOXA2 (Homo sapiens, UniProt O43364 129-215) (O43364 129-215): as the sequence (O43364 129-215 R185T) above, with T57R counted along it
# Sequence of HOXD13 (Homo sapiens, UniProt P35453 263-343, T313A) (P35453 263-343 T313A): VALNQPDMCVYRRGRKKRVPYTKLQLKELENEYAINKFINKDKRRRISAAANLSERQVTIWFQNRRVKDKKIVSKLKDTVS
# Sequence of ALX3 (Homo sapiens, UniProt O95076 139-225, L168Q) (O95076 139-225 L168Q): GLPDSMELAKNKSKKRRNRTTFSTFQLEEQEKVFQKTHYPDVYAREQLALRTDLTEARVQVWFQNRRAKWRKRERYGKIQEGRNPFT
# Sequence of ALX3 (Homo sapiens, UniProt O95076 139-225, N203S) (O95076 139-225 N203S): as the sequence (O95076 139-225 L168Q) above, with Q30L, N65S counted along it
# Sequence of ALX3 (Homo sapiens, UniProt O95076 139-225, L168V) (O95076 139-225 L168V): as the sequence (O95076 139-225 L168Q) above, with Q30V counted along it
# Sequence of ALX3 (Homo sapiens, UniProt O95076 139-225) (O95076 139-225): as the sequence (O95076 139-225 L168Q) above, with Q30L counted along it
# Sequence of ALX3 (Homo sapiens, UniProt O95076 139-225, N203Q) (O95076 139-225 N203Q): as the sequence (O95076 139-225 L168Q) above, with Q30L, N65Q counted along it
# Sequence of CRX (Homo sapiens, UniProt O43186 26-111, E42D) (O43186 26-111 E42D): as the sequence (O43186 26-111 R41L) above, with L16R, E17D counted along it
# Sequence of PROP1 (Homo sapiens, UniProt O75360 56-141, F88S) (O75360 56-141 F88S): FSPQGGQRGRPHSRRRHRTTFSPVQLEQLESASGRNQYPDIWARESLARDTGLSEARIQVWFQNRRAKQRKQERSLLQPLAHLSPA
# Sequence of PROP1 (Homo sapiens, UniProt O75360 56-141, R99H) (O75360 56-141 R99H): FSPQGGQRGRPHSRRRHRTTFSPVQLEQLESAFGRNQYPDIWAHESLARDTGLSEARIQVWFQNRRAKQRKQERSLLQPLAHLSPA
# Sequence of PROP1 (Homo sapiens, UniProt O75360 56-141) (O75360 56-141): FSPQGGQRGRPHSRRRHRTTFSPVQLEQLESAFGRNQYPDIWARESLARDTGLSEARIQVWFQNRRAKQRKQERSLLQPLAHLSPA
sequence,measurement,setting,value
TAAGAATA,binding signal,[1],"10.9 upbm affinity estimate (log intensity, higher = more binding, comparable within an allelic series)"
same,binding signal,[2],"10.8 upbm affinity estimate (log intensity, higher = more binding, comparable within an allelic series)"
same,binding signal,[3],"10.9 upbm affinity estimate (log intensity, higher = more binding, comparable within an allelic series)"
CACGCGGG,binding signal,[1],"9.44 upbm affinity estimate (log intensity, higher = more binding, comparable within an allelic series)"
same,binding signal,[4],"7.04 upbm affinity estimate (log intensity, higher = more binding, comparable within an allelic series)"
same,binding signal,[2],"9.53 upbm affinity estimate (log intensity, higher = more binding, comparable within an allelic series)"
same,binding signal,[3],"9.49 upbm affinity estimate (log intensity, higher = more binding, comparable within an allelic series)"
same,binding signal,[5],"10.2 upbm affinity estimate (log intensity, higher = more binding, comparable within an allelic series)"
same,binding signal,[6],"9.63 upbm affinity estimate (log intensity, higher = more binding, comparable within an allelic series)"
same,binding signal,[7],"10.4 upbm affinity estimate (log intensity, higher = more binding, comparable within an allelic series)"
same,binding signal,[8],"7.18 upbm affinity estimate (log intensity, higher = more binding, comparable within an allelic series)"
CACAATTA,binding signal,[1],"11.7 upbm affinity estimate (log intensity, higher = more binding, comparable within an allelic series)"
same,binding signal,[2],"11.7 upbm affinity estimate (log intensity, higher = more binding, comparable within an allelic series)"
same,binding signal,[9],"12.1 upbm affinity estimate (log intensity, higher = more binding, comparable within an allelic series)"
same,binding signal,[3],"11.7 upbm affinity estimate (log intensity, higher = more binding, comparable within an allelic series)"
same,binding signal,[10],"13.4 upbm affinity estimate (log intensity, higher = more binding, comparable within an allelic series)"
same,binding signal,[11],"13 upbm affinity estimate (log intensity, higher = more binding, comparable within an allelic series)"
ACGTTGGG,binding signal,[1],"9.64 upbm affinity estimate (log intensity, higher = more binding, comparable within an allelic series)"
same,binding signal,[12],"9.44 upbm affinity estimate (log intensity, higher = more binding, comparable within an allelic series)"
same,binding signal,[2],"9.65 upbm affinity estimate (log intensity, higher = more binding, comparable within an allelic series)"
same,binding signal,[3],"9.64 upbm affinity estimate (log intensity, higher = more binding, comparable within an allelic series)"
same,binding signal,[6],"9.77 upbm affinity estimate (log intensity, higher = more binding, comparable within an allelic series)"
CCCCCCTC,binding signal,[1],"9.44 upbm affinity estimate (log intensity, higher = more binding, comparable within an allelic series)"
same,binding signal,[2],"9.34 upbm affinity estimate (log intensity, higher = more binding, comparable within an allelic series)"
same,binding signal,[13],"7.49 upbm affinity estimate (log intensity, higher = more binding, comparable within an allelic series)"
same,binding signal,[14],"8.92 upbm affinity estimate (log intensity, higher = more binding, comparable within an allelic series)"
same,binding signal,[3],"9.54 upbm affinity estimate (log intensity, higher = more binding, comparable within an allelic series)"
same,binding signal,[15],"9.09 upbm affinity estimate (log intensity, higher = more binding, comparable within an allelic series)"
same,binding signal,[16],"7.67 upbm affinity estimate (log intensity, higher = more binding, comparable within an allelic series)"
same,binding signal,[17],"6.57 upbm affinity estimate (log intensity, higher = more binding, comparable within an allelic series)"
same,binding signal,[18],"6.41 upbm affinity estimate (log intensity, higher = more binding, comparable within an allelic series)"
same,binding signal,[19],"7.57 upbm affinity estimate (log intensity, higher = more binding, comparable within an allelic series)"
same,binding signal,[20],"9.19 upbm affinity estimate (log intensity, higher = more binding, comparable within an allelic series)"
same,binding signal,[6],"9.27 upbm affinity estimate (log intensity, higher = more binding, comparable within an allelic series)"
same,binding signal,[21],"7.44 upbm affinity estimate (log intensity, higher = more binding, comparable within an allelic series)"
same,binding signal,[22],"5.9 upbm affinity estimate (log intensity, higher = more binding, comparable within an allelic series)"
same,binding signal,[23],"7.51 upbm affinity estimate (log intensity, higher = more binding, comparable within an allelic series)"
CTCCACGC,binding signal,[1],"9.69 upbm affinity estimate (log intensity, higher = more binding, comparable within an allelic series)"
same,binding signal,[2],"9.61 upbm affinity estimate (log intensity, higher = more binding, comparable within an allelic series)"
same,binding signal,[9],"9.56 upbm affinity estimate (log intensity, higher = more binding, comparable within an allelic series)"
same,binding signal,[3],"9.6 upbm affinity estimate (log intensity, higher = more binding, comparable within an allelic series)"
same,binding signal,[10],"9.47 upbm affinity estimate (log intensity, higher = more binding, comparable within an allelic series)"
same,binding signal,[6],"9.78 upbm affinity estimate (log intensity, higher = more binding, comparable within an allelic series)"
same,binding signal,[11],"9.61 upbm affinity estimate (log intensity, higher = more binding, comparable within an allelic series)"
CGCGGGAG,binding signal,[1],"9.47 upbm affinity estimate (log intensity, higher = more binding, comparable within an allelic series)"
same,binding signal,[2],"9.59 upbm affinity estimate (log intensity, higher = more binding, comparable within an allelic series)"
same,binding signal,[9],"9.38 upbm affinity estimate (log intensity, higher = more binding, comparable within an allelic series)"
same,binding signal,[3],"9.43 upbm affinity estimate (log intensity, higher = more binding, comparable within an allelic series)"
same,binding signal,[10],"9.23 upbm affinity estimate (log intensity, higher = more binding, comparable within an allelic series)"
same,binding signal,[6],"9.64 upbm affinity estimate (log intensity, higher = more binding, comparable within an allelic series)"
same,binding signal,[11],"9.25 upbm affinity estimate (log intensity, higher = more binding, comparable within an allelic series)"
AGGTGGGG,binding signal,[1],"9.9 upbm affinity estimate (log intensity, higher = more binding, comparable within an allelic series)"
same,binding signal,[4],"7.38 upbm affinity estimate (log intensity, higher = more binding, comparable within an allelic series)"
same,binding signal,[2],"9.9 upbm affinity estimate (log intensity, higher = more binding, comparable within an allelic series)"
same,binding signal,[13],"7.84 upbm affinity estimate (log intensity, higher = more binding, comparable within an allelic series)"
same,binding signal,[3],"9.81 upbm affinity estimate (log intensity, higher = more binding, comparable within an allelic series)"
same,binding signal,[5],"10.4 upbm affinity estimate (log intensity, higher = more binding, comparable within an allelic series)"
same,binding signal,[16],"7.86 upbm affinity estimate (log intensity, higher = more binding, comparable within an allelic series)"
same,binding signal,[19],"7.87 upbm affinity estimate (log intensity, higher = more binding, comparable within an allelic series)"
same,binding signal,[6],"9.81 upbm affinity estimate (log intensity, higher = more binding, comparable within an allelic series)"
same,binding signal,[21],"7.85 upbm affinity estimate (log intensity, higher = more binding, comparable within an allelic series)"
same,binding signal,[7],"10.4 upbm affinity estimate (log intensity, higher = more binding, comparable within an allelic series)"
same,binding signal,[23],"7.82 upbm affinity estimate (log intensity, higher = more binding, comparable within an allelic series)"
same,binding signal,[8],"7.26 upbm affinity estimate (log intensity, higher = more binding, comparable within an allelic series)"
AGATTAAA,binding signal,[1],"11.2 upbm affinity estimate (log intensity, higher = more binding, comparable within an allelic series)"
same,binding signal,[24],"12.7 upbm affinity estimate (log intensity, higher = more binding, comparable within an allelic series)"
same,binding signal,[2],"11.1 upbm affinity estimate (log intensity, higher = more binding, comparable within an allelic series)"
same,binding signal,[25],"12.3 upbm affinity estimate (log intensity, higher = more binding, comparable within an allelic series)"
same,binding signal,[3],"11.2 upbm affinity estimate (log intensity, higher = more binding, comparable within an allelic series)"
same,binding signal,[26],"12.5 upbm affinity estimate (log intensity, higher = more binding, comparable within an allelic series)"
TCCAGGGA,binding signal,[1],"9.73 upbm affinity estimate (log intensity, higher = more binding, comparable within an allelic series)"
same,binding signal,[12],"9.47 upbm affinity estimate (log intensity, higher = more binding, comparable within an allelic series)"
same,binding signal,[2],"9.67 upbm affinity estimate (log intensity, higher = more binding, comparable within an allelic series)"
same,binding signal,[3],"9.68 upbm affinity estimate (log intensity, higher = more binding, comparable within an allelic series)"
same,binding signal,[6],"9.68 upbm affinity estimate (log intensity, higher = more binding, comparable within an allelic series)"
CTGCCTCC,binding signal,[1],"9.62 upbm affinity estimate (log intensity, higher = more binding, comparable within an allelic series)"
same,binding signal,[2],"9.69 upbm affinity estimate (log intensity, higher = more binding, comparable within an allelic series)"
same,binding signal,[14],"9.53 upbm affinity estimate (log intensity, higher = more binding, comparable within an allelic series)"
same,binding signal,[3],"9.67 upbm affinity estimate (log intensity, higher = more binding, comparable within an allelic series)"
same,binding signal,[15],"9.62 upbm affinity estimate (log intensity, higher = more binding, comparable within an allelic series)"
same,binding signal,[20],"9.56 upbm affinity estimate (log intensity, higher = more binding, comparable within an allelic series)"
same,binding signal,[6],"9.6 upbm affinity estimate (log intensity, higher = more binding, comparable within an allelic series)"
CCCTGCGG,binding signal,[1],"9.55 upbm affinity estimate (log intensity, higher = more binding, comparable within an allelic series)"
same,binding signal,[4],"7.02 upbm affinity estimate (log intensity, higher = more binding, comparable within an allelic series)"
same,binding signal,[2],"9.73 upbm affinity estimate (log intensity, higher = more binding, comparable within an allelic series)"
same,binding signal,[14],"9.39 upbm affinity estimate (log intensity, higher = more binding, comparable within an allelic series)"
same,binding signal,[3],"9.6 upbm affinity estimate (log intensity, higher = more binding, comparable within an allelic series)"
same,binding signal,[5],"10.3 upbm affinity estimate (log intensity, higher = more binding, comparable within an allelic series)"
same,binding signal,[15],"9.44 upbm affinity estimate (log intensity, higher = more binding, comparable within an allelic series)"
same,binding signal,[20],"9.6 upbm affinity estimate (log intensity, higher = more binding, comparable within an allelic series)"
same,binding signal,[6],"9.56 upbm affinity estimate (log intensity, higher = more binding, comparable within an allelic series)"
same,binding signal,[7],"10.5 upbm affinity estimate (log intensity, higher = more binding, comparable within an allelic series)"
same,binding signal,[8],"7 upbm affinity estimate (log intensity, higher = more binding, comparable within an allelic series)"
